About 79,000 compounds went through this panel and 15% of them were active in at least one assay; those are over-represented in the sample as a whole. Calls of active or inactive are those of the source. Cut-off read from the data, not from the text of the source: active = growth inhibition above about 70%; inactive = the rest.
Tests used:
[1] = NCI Yeast Anticancer Drug Screen. Data for the rad50 strain (AID 155);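 note: 0% = growth of vehicle-only cultures of the same strain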; conditions: S. cerevisiae rad50 strain growth inhibition; at 50.0 µM; active compounds read high
How it was run: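 DNA repair mutant yeast, compound exposure, growth read-out; inhibition is taken relative to vehicle.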

[2] = NCI Yeast Anticancer Drug Screen. Data for the mec2-1 strain (AID 157); conditions: S. cerevisiae mec2-1 strain, at 50.0 µM, active compounds read high
How it was run: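 Readout is yeast growth inhibition, normalised to vehicle-treated controls, in the mec2-1 strain exposed to compound.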

[3] = NCI Yeast Anticancer Drug Screen. Data for the sgs1 mgt1 strain (AID 161);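 note: 0% = growth of cultures given vehicle only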; conditions: S. cerevisiae sgs1 mgt1 strain, at 50.0 µM, active compounds read high
How it was run: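 This yeast growth screen uses a strain with defined DNA-repair lesions; compound-treated growth is compared with vehicle-treated growth.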

[4] = NCI Yeast Anticancer Drug Screen. Data for the cln2 rad14 strain (AID 165);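 note: 0% = growth equal to vehicle treated cultures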; conditions: S. cerevisiae cln2 rad14 strain, at 50.0 µM, active compounds read high
How it was run: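 Relative to vehicle controls, growth inhibition of compound-treated cln2 rad14 yeast was recorded.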

[5] = NCI Yeast Anticancer Drug Screen. Data for the bub3 strain (AID 167); conditions: S. cerevisiae bub3 mutant strain, at 50.0 µM, active compounds read high
How it was run: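 In this screen, a yeast mutant lacking normal mitotic checkpoint function is challenged with compound. Relative growth versus vehicle gives the inhibition value.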

[6] = NCI Yeast Anticancer Drug Screen. Data for the mlh1 rad18 strain (AID 175); conditions: S. cerevisiae mlh1 rad18 strain growth inhibition; at 50.0 µM; active compounds read high
How it was run: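 Test agents were incubated with a yeast strain of defined genotype (DNA damage repair defect). Inhibition of growth was derived by comparison with vehicle-exposed cultures.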

Measured: growth inhibition

C=CCOc1c(C)cc(C(N)=O)cc1C
inactive: [1] 4.45% | [2] -6.85% | [3] 24.6% | [4] 18.9% | [5] 5.45% | [6] 51.4%

CCCCCCCCCCCCCCCCCCCC/C=C/C1CC(=O)OC1=O (stereo not drawn)
inactive: [1] -4.8% | [2] -6% | [3] 16.9% | [4] 26.8% | [5] 16.9% | [6] 7.1%

COc1ccccc1NC(=O)C(CC(C(=O)Nc1ccccc1OC)/C(C)=N/Nc1ccc([N+](=O)[O-])cc1[N+](=O)[O-])/C(C)=N/Nc1ccc([N+](=O)[O-])cc1[N+](=O)[O-] (stereo not drawn)
inactive: [1] 14.8% | [2] 4.95% | [3] 19.6% | [4] 10.6% | [5] 17.8% | [6] 32.4%

c1ccc(-c2cc(-c3ccccc3)c3ccc4c(-c5ccccc5)cc(-c5ccccc5)c5ccc2c3c54)cc1
inactive: [1] -43% | [2] -17.4% | [3] -14.3% | [4] 11.6% | [5] -18.9% | [6] -26.2%

CC(O)CNc1ncnc2c1cnn2C (stereo not drawn)
inactive: [1] -4.1% | [2] -24.9% | [3] -10.2% | [4] 8.8% | [5] -4.3% | [6] 12.8%

O=C1CCSSCCC(=O)Nc2ccccc2N1
inactive: [1] -36.4% | [2] -42.5% | [3] -14.8% | [4] -9.55% | [5] -18.1% | [6] -15.6%

NC(=O)CS(=O)CC(N)C(=O)O (stereo not drawn)
inactive: [1] -5.9% | [2] -34.4% | [3] -46% | [4] -57.1% | [5] -10.9% | [6] -29.6%

CCCCOC(=O)c1ccc(NC(=O)CCCN(CC)CC)cc1
inactive: [1] 5.5% | [2] -2.3% | [3] 0.85% | [4] 13.2% | [5] 14.4% | [6] -5%

C#CC(OC(C)=O)C1OC(n2cnc3c(Cl)nc(Cl)nc32)C(OC(C)=O)C1OC(C)=O (stereo not drawn)
inactive: [1] 37.5% | [2] 2.45% | [3] 21.2% | [4] 17.9% | [5] 10.8% | [6] 24.4%

COC1(OC)CC(CCl)OC1(OC)OC (stereo not drawn)
inactive: [1] -2.45% | [2] 0.25% | [3] 12.7% | [4] 1.55% | [5] 3.15% | [6] -4.5%

C=CCN(CC=C)C(=O)Nc1cccc2c(NC(=O)N(CC=C)CC=C)cccc12
inactive: [1] -24% | [2] -23.6% | [3] -17.5% | [4] 4.5% | [5] -21.8% | [6] -23.4%

CCOc1c(N=Nc2cccc(Cl)c2)c(-c2ccccc2)nn1C(N)=S
inactive: [1] -3.4% | [2] -10.3% | [3] -24.2% | [4] 2.15% | [5] 35.5% | [6] 20.8%

CC1CCS(=O)(=O)C1 (stereo not drawn)
inactive: [1] -12.8% | [2] -23.1% | [3] -35.9% | [4] 6.8% | [5] -8.4% | [6] -10.1%

CC12CCC(/C(=N/O)C1=O)C2(C)C (stereo not drawn)
inactive: [1] 2.15% | [2] -2.15% | [3] 1.1% | [4] -74.5% | [5] -1.8% | [6] 4.25%

CC1OC(OCC2COC(O)(Oc3c(-c4ccc(O)c(O)c4)oc4cc(O)cc(O)c4c3=O)C(O)C2O)C(O)C(O)C1O (stereo not drawn)
inactive: [1] 20.1% | [2] -29.4% | [3] -15.8% | [4] 0.6% | [5] 8.05% | [6] 13.9%

NNC(=O)c1ccccc1O
inactive: [1] 36% | [2] 14.4% | [3] 15.5% | [4] -12.3% | [5] 13.4% | [6] 62%

OC1c2cc(Br)ccc2-c2c(F)cc(Br)cc21 (stereo not drawn)
inactive: [1] 4.9% | [2] -6.75% | [3] -5.3% | [4] 4.65% | [5] 1.9% | [6] -10.9%

CC1=CC(=O)[C@@H]2C[C@H]1C2(C)C
inactive: [1] 15.3% | [2] 12.8% | [3] -33.9% | [4] -2.9% | [5] -2.1% | [6] 22.2%

c1ccc(SCN(CSc2ccccc2)c2ccccc2)cc1
inactive: [1] -1.35% | [2] 26.9% | [3] 13.8% | [4] 66.8% | [5] 22.1% | [6] 14.8%

CC(=NNC(=S)Nc1cccc(C)c1)c1cccc(C(C)=NNC(=S)Nc2cccc(C)c2)n1
inactive: [1] 37.4% | [2] 41.2% | [3] 62.6% | [4] 29.1% | [5] 35.4% | [6] 47.2%

O=C1C(=O)N(c2ccccc2Cl)C(=O)N1Cc1ccccc1
inactive: [1] 10.7% | [2] 8.45% | [3] 0.95% | [4] 13.8% | [5] 2.75% | [6] 2.1%

CCOC(=O)c1cc2c(OC)cc(OC)cc2oc1=O
inactive: [1] 21.8% | [2] 2.6% | [3] 25.1% | [4] 32.8% | [5] 28.9% | [6] 2.55%

Nc1[nH]c(=S)[nH]c(=O)c1N=Nc1c(Br)cc(S(N)(=O)=O)cc1Br
inactive: [1] 4.65% | [2] -15.9% | [3] -24.1% | [4] -24.9% | [5] 9.2% | [6] 0.25%

Cc1cccc(C2=NC(=C3CCCCC3)C(=O)O2)c1
inactive: [1] 4.5% | [2] 6.6% | [3] 5.8% | [4] 12.2% | [5] 4% | [6] 20.9%

[Co].[O-]c1cccnc1C=Nc1ccccc1.[OH3+]
inactive: [1] 24.8% | [2] 31.6% | [3] 37.4% | [4] 30.9% | [5] 33.9% | [6] 21.9%

O=C(c1ccccc1)N(N=C(c1ccc([N+](=O)[O-])cc1)c1ccc([N+](=O)[O-])cc1)c1ccccc1
inactive: [1] 24.7% | [2] 15.1% | [3] -6.6% | [4] -5.9% | [5] 5% | [6] 10.6%

C#CCOCCC(C(=O)O)C(=O)O
inactive: [1] 9.9% | [2] 5.45% | [3] 8.6% | [4] -1.7% | [5] 11.9% | [6] 2.7%

COC(=O)C(C(C)C(C)[N+](=O)[O-])=P(c1ccccc1)(c1ccccc1)c1ccccc1 (stereo not drawn)
inactive: [1] 41.7% | [2] 3.4% | [3] 29.5% | [4] 11.2% | [5] -4.95% | [6] 10.8%

C=CCOc1ccc(C2C(C(=O)OCC)C(=O)CC(C)(O)C2C(=O)OCC)cc1OC (stereo not drawn)
inactive: [1] -6.25% | [2] -11.3% | [3] -7.15% | [4] -24% | [5] 1.35% | [6] -7.45%

COC(=O)CC1C(=O)OC23CCC1C2(C)CCC1C3CCC2CC(OC(C)=O)CCC21C (stereo not drawn)
active: [1] 87.4% | [2] 89.3% | [3] 90.5% | [4] 82% | [5] 87.5% | [6] 87.9%

O=C1CCC2CCc3cccc1c32 (stereo not drawn)
inactive: [1] 0.15% | [2] -7.75% | [3] -12.3% | [4] -19.4% | [5] -18.6% | [6] 3.05%

S=C(S)NCNC(=S)S.[Zn+2]
inactive: [1] 1.65% | [2] 12.2% | [3] 26.1% | [4] -64.2% | [5] 28.2% | [6] 29.4%

O=C(CSCC(=O)c1ccc([N+](=O)[O-])cc1)c1ccc([N+](=O)[O-])cc1
inactive: [1] -19.4% | [2] -29.6% | [3] 9.85% | [4] -0.65% | [5] -20.1% | [6] -5%

Cc1ccc(C(=O)/C=C/c2ccc(N(C)C)cc2)cc1
inactive: [1] 38.8% | [2] 1.95% | [3] 34.8% | [4] 30.9% | [5] 29.4% | [6] 43.8%

CC1OC(c2ccc(Cl)cc2)OC1C (stereo not drawn)
inactive: [1] 16.4% | [2] 20.9% | [3] 10.9% | [4] -31.6% | [5] -5.7% | [6] 10.7%

CC1C(=NO)C(C)C(c2ccccc2)N(N=O)C1c1ccccc1 (stereo not drawn)
inactive: [1] -12.6% | [2] -20.5% | [3] -6.1% | [4] 3.25% | [5] 0.45% | [6] 26.4%

Brc1c(NC2=NCCN2)ccc2nccnc12
inactive: [1] 6.2% | [2] 5.1% | [3] -24% | [4] -6.45% | [5] -22.1% | [6] -56.9%

CCCCN(C=O)CCCC
inactive: [1] 20.7% | [2] 17.3% | [3] 17.4% | [4] 9.45% | [5] 4.75% | [6] 3.7%
